TGFb inhibitor – TGF-b pathway inhibition; actives 1.2% (n = 410,000); Potency, µM (top dose mostly 46.1 µM), for the others: at the top dose activity, negative = inhibition, usual class: inhibitors; HepG2 CAGA-GFP TGF-b/SMAD3 reporter, GFP fluorescence, 18 h; TGF-beta stimulated, 500 pg/mL final; note: potency is the fitted concentration of half-maximal effect; % is set by controls: 0 for no effect and ±100 for the full control effect; nearly all actives have a fitted effect of over 65% in size
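Cell-based qHTS in HEPG2 carrying a CAGA-GFP Smad reporter; compounds added before 500 pg/mL final TGF-beta, 18 h incubation at 37 degrees C, GFP fluorescence quantified per cell by imaging cytometry.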
Giardia killer – kills Giardia lamblia | Giardia lamblia trophozoite viability | activity change, % at 7.66 µM, hits read low | actives 0.15% (n = 340,000) | AID 540267; in the data active = activity change below about -80%; inconclusive = between about -30% and that limit;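 note: parasites exposed to compound for two days anaerobically before the ATP read; % is set by controls: 0 for no effect and ±100 for the full control effect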
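Media and compound were dispensed first, then trophozoites at 100 cells/well; plates sat 48 hrs at 37 deg C without oxygen before ATP luminescence reagent was added and read after 15-30 min at room temperature.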
IL-1B inflam inh – blocks inflammasome-driven IL-1 beta release; THP-1 LPS/ATP IL-1B secretion, AlphaLISA, 16 h; active compounds read low; activity change, % at 57.5 µM; actives 4.7% (n = 360,000); AID 743279; in the data active = activity change below about -50%; inconclusive = mostly about -30% to -49%; note: % is set by controls: 0 for no effect and ±100 for the full control effect
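THP-1 cells pretreated 1 hr with compounds (up to 57.5 uM final), then stimulated with LPS (250 ng/mL final) plus ATP (1.25 mM final); secreted IL-1B measured by AlphaLISA after 16 hr, decreased signal indicating inhibition.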
HT1080NT lethal – kills 2HG-producing HT-1080-NT fibrosarcoma cells; Potency, µM (top dose mostly 46.1 µM), inactives show at the top dose activity, negative = less viability, usual class: cytotoxic; actives 1.6% (n = 360,000); HT-1080-NT fibrosarcoma viability, CellTiter-Glo ATP luminescence, 48 h;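 note: NT is the 2HG producing partner of a matched IDH1 knockdown line; potency is the fitted concentration of half-maximal effect; 0% = DMSO-treated cells and -100% = media-only wells without cells; nearly all actives have a fitted effect of over 55% in size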
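A 48-hour cytotoxicity screen used HT-1080-NT cells plated 2 hours before compound delivery. ATP-based CellTiter-Glo luminescence measured viability, normalized to DMSO and no-cell controls.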
HepG2 viability – HepG2 cytotoxicity, counter-screen for TGF-b inhibitors. Potency, µM (top dose mostly 46.1 µM), without a hit: at the top dose activity change, negative = cytotoxicity, actives largely listed as cytotoxic. actives 0.76% (n = 410,000). HepG2 CAGA-GFP viability, ATP luminescence, 18 h; note: potency is the fitted concentration of half-maximal effect
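CellTiter-Glo luminescence gave cytotoxicity after 18 hours at 37 degrees C. The cells were HepG2 CAGA-GFP in 1% FBS DMEM, stimulated with 500 pg/mL TGF-beta after compound addition. %Activity was normalised to no-cell wells (complete cell-killing) and DMSO (no toxicity), and curves were fitted and classified.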
HT1080 IDH1KD tx – HT-1080 IDH1 knockdown cell toxicity (counter line). Potency, µM (highest dose often 46.1 µM), for the others: at the top dose activity, negative = toxicity, hits mostly cytotoxic. HT-1080 IDH1 knockdown viability, ATP luminescence, 48 h. actives 2% (n = 360,000);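 note: potency is the fitted concentration of half-maximal effect; 0% = DMSO wells and -100% = cell-free medium wells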
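Knockdown cells (IDH1KD HT-1080) received compounds 2 h after plating at 750 cells/well and were kept 48 h at 37 °C in 5% FBS RPMI. A CellTiter-Glo luminescence read gave % activity for curve fitting.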
Starred values were filed as active, the others as inactive; ? = inconclusive; . = no result shown; ! = a repeat was not active; [ ] = dose if it differs, or a comment. Most compounds without a hit are left out; they make up all but 6.5% or so of the library. Unless noted, calls come from the whole dose curve; as a rule, active = well fitted curve in the direction sought with a large enough effect; inconclusive = small, poorly fitted or top-dose-only effect, or another doubt; inactive = no such curve, though single readings can be large; an effect the other way counts as inactive or inconclusive.

SMILES	TGFb inhibitor	Giardia killer	IL-1B inflam inh	HT1080NT lethal	HepG2 viability	HT1080 IDH1KD tx
CC(=O)Nc1nc2ccccc2n1Cc1ccc(Cl)cc1	?	-18	46	?	-27%	16µM*
C[C@H](CO)N1C[C@H](C)[C@@H](CN(C)Cc2ccc(Cl)c(Cl)c2)Oc2c(NC(=O)C3CCOCC3)cccc2C1=O	-16%	2	-14	-29%	-12%	-14%
Cc1ccsc1/C=C(\C(=O)c1ccc(OC(C)C)cc1)c1nc2ccccc2o1	-10%	8	-67*	0%	-29%	-1%
COc1ccc(S(=O)(=O)Nc2cccc(-c3ccc4nncn4n3)c2)cc1	-11%	9	27	16µM*	1%	10µM*
CN(CC(=O)NC(=O)NCc1ccco1)Cc1nc2ccccc2c(=O)[nH]1	?	10	0	?	-1%	11µM*
Cc1cc2nc(CCN(C(=S)NCC3CCCO3)C3CCCC3)[nH]c2cc1C (stereo unspecified)	?	20	-52*	8%	-83%	4%
COc1ccc(-c2csc3[nH]c(=S)n(-c4ccccc4)c(=O)c23)cc1OC	1%	-22	17	-2%	-1%	-4%
Cc1cc(NC(=O)Nc2cc(F)ccc2F)no1	?	-21	34	1%	-18%	-2%
O=C(C1CC(=O)N(c2ccc3c(c2)OCCO3)C1)N1CCN(Cc2ccccc2)CC1 (stereo unspecified)	-21%	-9	34	12%	-16%	2%
N#Cc1ccccc1S(=O)(=O)N1CCN(C(=O)CN2CCCC2c2cccs2)CC1 (stereo unspecified)	3%	12	26	6%	4%	3%
CC(=O)N1c2ccc(S(=O)(=O)NCCC(=O)NCc3ccc(Cl)cc3)cc2CC1C (stereo unspecified)	-5%	-3	-1	-12%	-10%	-11%
CC(C)(C)C1CCc2c(sc3ncn(N)c(=N)c23)C1 (stereo unspecified)	-30%	-9	-75*	-30%	-78%	?
C(=Cc1cnnc2ccccc12)c1ccccc1	-10%	6	-63*	-20%	-15%	-4%
COc1cc(Cl)c(NC2=CC(=O)C(=O)c3ccccc32)c(OC)c1	5µM*	-12	?	9.2µM*	3.5µM*	8.2µM*
CCOC(=O)CCc1c(C)n[nH]c1C	-13%	-18	13	6%	-4%	4%
CCCCS(=O)(=O)c1oc(-c2ccc(F)cc2)nc1S(=O)(=O)c1ccccc1	2.8µM*	.	.	.	5.6µM*	.
Cc1ccc(Cl)cc1-c1cc(C(=O)NCc2cc(C(F)(F)F)cc(C(F)(F)F)c2)[nH]n1	11µM*	.	?	?	-50%	?
C[C@@H]1CN([C@H](C)CO)C(=O)c2cc(NS(=O)(=O)c3ccc(F)cc3)ccc2O[C@@H]1CN(C)Cc1ccc(Cl)c(Cl)c1	11µM*	17	-72*	23µM*	-100%	?
COc1ccccc1NC(=O)C(C(C)C)N1C(=O)c2ccccc2C1=O (stereo unspecified)	-1%	-6	7	1%	-2%	12%
O=C(Nc1ccc(C(=O)N2CCOCC2)cc1)Nc1cccc(Cl)c1	?	-26	?	-5%	-6%	-12%
COc1ccc(C(=O)c2cc([N+](=O)[O-])ccc2N2CCOCC2)cc1	?	-1	2	?	-23%	0.15µM*
Cc1cc(NC(=O)Nc2ccccc2F)ccc1Br	-27%	14	-50*	-30%	-22%	-27%
CCCCCCN1C[C@H](n2cc(COC(=O)c3ccccc3)nn2)[C@@H](O)C[C@@H]1c1ccc(OC)cc1	?	.	18	-27%	-31%	-5%
COc1ccc(/C=N/NC(=O)c2cccc3ccccc23)c(OC)c1OC	-11%	-26	6	?	-10%	16µM*
Cc1ccc(NC(=O)NCc2cccn2Cc2ccccc2)cc1F	-5%	.	.	.	-5%	.
CC(=S)/C=C1\Sc2ccccc2N1C	?	0	-61*	?	-20%	?
C=CCN=C1N[C@@H](c2cccc(C(F)(F)F)c2)C(C(=O)OC)=C(C)N1CC	-3%	-9	-25	-10%	-30%	-10%
C=CCOc1ccc(/C=C/C(=O)OCC(=O)NCc2cccc(OC)c2)cc1	-21%	11	0	-2%	-29%	-6%

Source: PubChem BioAssay
